3T3 cytotox: Cytotoxic Profiling in NIH 3T3 Cell Line of Diverse Libraries Using Quantitative High-Throughput Screening; NIH 3T3 viability, CellTiter-Glo ATP luminescence, 48-72 h; Potency, µM (titrated, usually from 96.7 µM), inactives show at the top dose activity change, negative = cytotoxicity, hits mostly inhibitors; 94,000 tested, 4.3% active; note: % is set by controls: 0 for no effect and ±100 for the full control effect; nearly all actives have a fitted effect of over 55% in size
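Cytotoxicity was measured by CellTiter-Glo ATP luminescence after 48 or 72 h compound exposure at 37 °C. Mouse NIH 3T3 fibroblasts were seeded at 400 cells/well and dosed by 23 nL pin transfer.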
HEK cytotox: Cytotoxic Profiling in HEK 293 Cell Line of Diverse Libraries Using Quantitative High-Throughput Screening; AID 1345083, 2018; Potency, µM (titrated, usually from 115 µM), without a hit: at the highest dose activity change, negative = cytotoxicity, usual class: inhibitors; HEK 293 viability, ATP luminescence (CellTiter-Glo), 48-72 h; 94,000 tested, 6.6% active; note: % is set by controls: 0 for no effect and ±100 for the full control effect; nearly all actives have a fitted effect of over 60% in size
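ATP-coupled CellTiter-Glo luminescence served as viability read-out, recorded 10 min after reagent addition at room temperature. HEK 293 cells, 250 cells/well, had been incubated with pintool-transferred compound for 48 or 72 hr at 37 degree Celsius.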
Luciferase inh: Firefly luciferase inhibition profiling of diverse chemical library using quantitative high-throughput screening. purified P. pyralis luciferase, luminescence, biochemical. Luciferin 4-monooxygenase (Photinus pyralis), P08659. AID 1347043, 2019. Potency, µM (series often up to 115 µM), usual class: inhibitors. 76,000 tested, 2.5% active; note: % is set by controls: 0 for no effect and ±100 for the full control effect; nearly all actives have a fitted effect of over 65% in size
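FLuc 10nM, D-luciferin 10uM, ATP 10uM, Mg acetate 10mM, Tris acetate pH 7.5, Tween/BSA; cpd qHTS; enzyme added last; CCD luminescence.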
GPT2 inhibitor: Primary qHTS assay for inhibitors of Glutamate pyruvate transaminase 2 (GPT2). Potency, µM (top dose mostly 57.7 µM), without a hit: at the top dose activity change, negative = inhibition, actives largely listed as inhibitors. Recombinant GPT2, coupled pyruvate oxidase/HRP Amplex Red fluorescence. 100,000 tested, 0.25% active. Alanine aminotransferase 2 (Homo sapiens), Q8TD30; note: % is set by controls: 0 for no effect and ±100 for the full control effect; nearly all actives have a fitted effect of over 60% in size
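GPT2 10ng/uL, a-KG 250uM, L-Ala 2mM, HEPES pH7.5 + 0.0001% Tween; 30 min RT. Then Amplex mix (PO/HRP/ThPP), 30 min RT dark, fluorescence. AOA 50uM used as positive control.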
NPR1 antag: Natriuretic polypeptide receptor (hNpr1) antagonism - Primary qHTS; HEK293 hNpr1 GloSensor cGMP, ANP-stimulated luminescence; Potency, µM (series often up to 46.3 µM), inactives show at the top dose activity change, negative = inhibition, hits mostly inhibitors; 76,000 tested, 1.6% active; Atrial natriuretic peptide receptor 1 (Homo sapiens), P16066; AID 1347048, 2019; calls by dose curve; note: % is set by controls: 0 for no effect and ±100 for the full control effect; nearly all actives have a fitted effect of over 60% in size
Target sequence (P16066 whole entry, looked up): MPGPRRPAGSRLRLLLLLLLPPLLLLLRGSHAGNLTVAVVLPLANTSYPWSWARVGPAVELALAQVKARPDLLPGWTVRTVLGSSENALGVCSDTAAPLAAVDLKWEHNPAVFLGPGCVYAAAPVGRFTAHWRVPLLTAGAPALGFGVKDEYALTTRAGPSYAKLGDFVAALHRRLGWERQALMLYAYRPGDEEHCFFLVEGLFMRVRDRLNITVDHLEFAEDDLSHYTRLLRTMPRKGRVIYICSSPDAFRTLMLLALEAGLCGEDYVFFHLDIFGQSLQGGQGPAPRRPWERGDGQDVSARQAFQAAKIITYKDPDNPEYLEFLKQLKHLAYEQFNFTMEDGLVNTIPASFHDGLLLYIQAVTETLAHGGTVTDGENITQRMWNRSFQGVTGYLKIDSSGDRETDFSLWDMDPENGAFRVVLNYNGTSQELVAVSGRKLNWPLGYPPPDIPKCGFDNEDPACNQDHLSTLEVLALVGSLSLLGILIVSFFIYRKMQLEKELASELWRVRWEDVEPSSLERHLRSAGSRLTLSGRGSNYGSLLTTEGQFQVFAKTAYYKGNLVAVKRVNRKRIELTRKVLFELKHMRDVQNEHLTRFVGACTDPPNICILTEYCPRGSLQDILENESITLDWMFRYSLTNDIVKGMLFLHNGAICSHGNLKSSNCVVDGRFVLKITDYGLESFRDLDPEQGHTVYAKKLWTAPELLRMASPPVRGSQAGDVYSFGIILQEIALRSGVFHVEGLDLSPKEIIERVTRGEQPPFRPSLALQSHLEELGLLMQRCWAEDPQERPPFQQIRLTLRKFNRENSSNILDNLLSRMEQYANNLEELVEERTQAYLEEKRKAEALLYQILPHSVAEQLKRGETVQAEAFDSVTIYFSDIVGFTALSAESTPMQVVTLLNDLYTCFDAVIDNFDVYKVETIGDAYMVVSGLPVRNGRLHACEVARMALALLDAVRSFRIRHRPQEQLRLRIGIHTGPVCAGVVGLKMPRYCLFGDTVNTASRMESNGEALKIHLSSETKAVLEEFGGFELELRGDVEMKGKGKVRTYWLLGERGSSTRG
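Compound pre-incubated 30 min at room temperature on GloSensor-loaded HEK293 cells stably carrying hNpr1 and the pGS-40F cGMP biosensor. Stimulation uses hNppA at 0.1 nM final; luminescence is taken at baseline and 20 min post-agonist.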
Npr1 antag conf: Natriuretic polypeptide receptor (hNpr1) antagonism - Confirmation; shares compounds with NPR1 antag; HEK293 hNpr1 cGMP GloSensor luminescence, ANP-stimulated; Potency, µM (top dose mostly 57.6 µM), without a hit: at the highest dose activity change, negative = inhibition, hits mostly inhibitors; 1,400 tested, 76% active; AID 1347044, 2019; calls by dose curve; note: nearly all actives have a fitted effect of over 70% in size
NPR2 antag: Natriuretic polypeptide receptor (hNpr2) antagonism - Subtype selectivity assay. shares compounds with NPR1 antag. HEK293 hNpr2 GloSensor cGMP luminescence, CNP-stimulated. Potency, µM (series often up to 57.6 µM), inactives show at the highest dose activity change, negative = inhibition, actives largely listed as inhibitors. 1,400 tested, 67% active. AID 1347046, 2019; calls by dose curve; note: nearly all actives have a fitted effect of over 70% in size
FLuc counter: Natriuretic polypeptide receptor (hNpr1) antagonism - Confirmation firefly luciferase (FLuc) inhibition counterscreen. shares compounds with NPR1 antag. purified FLuc enzyme, luminescence, Km substrate. Potency, µM (highest dose often 57.6 µM), inactives show at the top dose activity change, negative = inhibition, hits mostly inhibitors. 1,400 tested, 0.7% active. AID 1347047, 2019; note: 0% is about no effect
GloSensor cGMP: Natriuretic polypeptide receptor (hNpr1) antagonism - Counterscreen GloSensor control cell line; shares compounds with NPR1 antag; HEK293 GloSensor cGMP, SNP-stimulated, luminescence; Potency, µM (doses to about 57.6 µM), for inactives: at the highest dose activity change, negative = inhibition, hits mostly inhibitors; 1,400 tested, 69% active; AID 1347051, 2019; calls by dose curve; note: % is set by controls: 0 for no effect and ±100 for the full control effect; nearly all actives have a fitted effect of over 70% in size
Starred values were filed as active, the others as inactive; [ ] = dose if it differs, or a comment. Rows were chosen to be rich in hits. Some 10% of all compounds tested hit in one or more screens of this group. Unless noted, calls come from the whole dose curve; as a rule, active = well fitted curve in the direction sought with a large enough effect; inconclusive = small, poorly fitted or top-dose-only effect, or another doubt; inactive = no such curve, though single readings can be large; an effect the other way counts as inactive or inconclusive. Potency is the fitted concentration of half-maximal effect.

What do the screens show for `CCCc1noc(-c2cccn3c(CNC(=O)c4ccc(OC)cc4)nnc23)n1`?
3T3 cytotox: -12.2%; HEK cytotox: inactive; Luciferase inh: inactive; GPT2 inhibitor: inactive; NPR1 antag: -0.6%

Results for CC1=C[C@@H](CNC(=O)c2cnccn2)[C@H](C(C)C)C[C@H]1CC(=O)O ?
3T3 cytotox: -22.9%[138 µM]; HEK cytotox: 0.9%[172 µM]; Luciferase inh: inactive; GPT2 inhibitor: -6.2%[88.5 µM]; NPR1 antag: 6.0%[70.6 µM]

How did COc1cccc(C(=O)N2CCCN(c3cc(-c4ccc(C)c(C)c4)[nH]n3)CC2)c1OC do in these assays?
3T3 cytotox: inconclusive; HEK cytotox: 39.8µM*; Luciferase inh: inactive; GPT2 inhibitor: -10.3%; NPR1 antag: 10µM*; Npr1 antag conf: 24.3µM*; NPR2 antag: 21.7µM*; FLuc counter: -11.4%; GloSensor cGMP: 24.3µM*

How did CC1(COc2ccccc2)COc2ccc(C(=O)N3CCOCC3c3ccncc3)cc2N1 (stereo not drawn) do in these assays?
3T3 cytotox: inconclusive; HEK cytotox: inconclusive; Luciferase inh: inactive; GPT2 inhibitor: -11.0%; NPR1 antag: -24.8%; Npr1 antag conf: inconclusive; NPR2 antag: inconclusive; FLuc counter: 4.2%; GloSensor cGMP: inconclusive

How did CN(Cc1nnc(C(=O)N2CCC[C@@H]2c2cccc(F)c2)n1-c1ccccc1)c1ccccc1 do in these assays?
3T3 cytotox: inconclusive; HEK cytotox: inconclusive; Luciferase inh: inactive; GPT2 inhibitor: inactive; NPR1 antag: -3.4%

What do the screens show for `CC(Oc1ccc2[nH]nc(/C=C/c3cnn(CCO)c3)c2c1)c1c(Cl)cncc1Cl` (stereo not drawn)?
GPT2 inhibitor: 0.9%

What do the screens show for `COc1cccc(CN2CCC(Oc3ccc(-c4noc(C5CC5)n4)cc3)C2)c1` (stereo not drawn)?
3T3 cytotox: inconclusive; HEK cytotox: 39.8µM*; Luciferase inh: inactive; GPT2 inhibitor: -3.7%; NPR1 antag: 11.2µM*; Npr1 antag conf: inconclusive; NPR2 antag: inconclusive; FLuc counter: -18.6%; GloSensor cGMP: 27.3µM*

How did Cc1cc(=O)n(CC(=O)Nc2ccc(C)c(F)c2)c(N2CCc3ccccc3C2)n1 do in these assays?
3T3 cytotox: inconclusive; HEK cytotox: 8.91µM*; Luciferase inh: inactive; GPT2 inhibitor: inactive; NPR1 antag: 15.8µM*; Npr1 antag conf: -16.6%; NPR2 antag: -26.3%; FLuc counter: 0.5%; GloSensor cGMP: -20.3%

How did COCc1nc(-c2ccc(OC3CN(C(=O)NCc4ccc(OC)cc4)C3)cc2)no1 do in these assays?
3T3 cytotox: inconclusive; HEK cytotox: -31.6%; Luciferase inh: inactive; GPT2 inhibitor: inactive; NPR1 antag: inconclusive; Npr1 antag conf: 24.3µM*; NPR2 antag: inconclusive; FLuc counter: -2.0%; GloSensor cGMP: 19.3µM*

Screening results as filed in PubChem.
